Test results reported in PubChem BioAssay (NCI).
Compounds without any hit were thinned out: in the full panel of roughly 83,000, 20% have a hit.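 The test compound was applied at a single concentration to cells in 96-well plates for 48 hours, and percent growth was recorded.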 Values without a mark were called inactive. The source made the active and inactive calls. Rule for the calls: active = growth percent below 10; inactive = the rest.

Legend:
Experiment in all cases: NCI-60 one-dose screen, 48 h (100 = growth as untreated, 0 = no growth, -100 = all killed)
Conditions in all cases: 10 µM unless noted
HT29 colon = test system: HT29 colon
SNB-75 CNS = test system: SNB-75 CNS
SNB-19 CNS = test system: SNB-19 CNS
U251 CNS = test system: U251 CNS
PC-3 prostate = test system: PC-3 prostate
UACC-62 melanoma = test system: UACC-62 melanoma
SK-MEL-28 melanoma = test system: SK-MEL-28 melanoma
SN12C renal = test system: SN12C renal
UO-31 renal = test system: UO-31 renal
TK-10 renal = test system: TK-10 renal
ACHN renal = test system: ACHN renal
CAKI-1 renal = test system: CAKI-1 renal
A498 renal = test system: A498 renal
CCRF-CEM leukemia = test system: CCRF-CEM leukemia
MOLT-4 leukemia = test system: MOLT-4 leukemia
SR leukemia = test system: SR leukemia
LOX IMVI melanoma = test system: LOX IMVI melanoma
SK-MEL-2 melanoma = test system: SK-MEL-2 melanoma
EKVX NSCLC = test system: EKVX NSCLC
SK-MEL-5 melanoma = test system: SK-MEL-5 melanoma

Row | SMILES | growth (HT29 colon) | growth (SNB-75 CNS) | growth (SNB-19 CNS) | growth (U251 CNS) | growth (PC-3 prostate) | growth (UACC-62 melanoma) | growth (SK-MEL-28 melanoma) | growth (SN12C renal) | growth (UO-31 renal) | growth (TK-10 renal) | growth (ACHN renal) | growth (CAKI-1 renal) | growth (A498 renal) | growth (CCRF-CEM leukemia) | growth (MOLT-4 leukemia) | growth (SR leukemia) | growth (LOX IMVI melanoma) | growth (SK-MEL-2 melanoma) | growth (EKVX NSCLC) | growth (SK-MEL-5 melanoma)
1 | C/C(=C\CCc1ccoc1)CC/C=C(\C)CCCN1CCC(CO)CC1 | 6.48% (active) | 36.4% | 76.2% | 40% | 57.8% | -63.3% (active) | 56.3% | 71.1% | 75.1% | 97.2% | 59.4% | 82.7% | 45% | 37.9% | 24.6% | 2.6% (active) | – | – | – | –
2 | O=C1c2ccccc2-c2c1nc1ccccc1[n+]2[O-] | 105% | 103% | 103% | 103% | 99.4% | 105% | – | 100% | 83.3% | 116% | 91.4% | – | 103% | 102% | – | – | 101% | 107% | 118% | –
3 | CCN1C(=O)c2ccc3c4c(ccc(c24)C1=O)C(=O)N(CCCNCc1ccccc1OC)C3=O | -48.8% (active) | -71.5% (active) | -64.1% (active) | -86.3% (active) | 0.702% (active) | -88.3% (active) | 3.31% (active) | -91.6% (active) | -42.5% (active) | -28.3% (active) | -67.1% (active) | -11.4% (active) | -80.7% (active) | -42.3% (active) | -51.7% (active) | -42% (active) | – | – | – | –
4 | CCCCC1Nc2nc(SC)n(C)c(=O)c2CN(Cc2ccccc2)C1=O (centres undefined) | 105% | 86% | 93.7% | 92.2% | – | 85.9% | 122% | 93.4% | 72.2% | 78.3% | 90.2% | 69.3% | 117% | 87% | 120% | 285% | 88.6% | 90% | 82.8% | 96.4%
5 | Cc1cc(C)n(C(=O)c2nn(-c3ccc(Cl)cc3)cc2O)n1 | 97.7% | 29.8% | 26.3% | 19.4% | – | 52.9% | 71.7% | 25.6% | 13.7% | 35.7% | 33.4% | 77.6% | 56.2% | 13% | 9.99% (active) | 3.49% (active) | 41.4% | 88.3% | 66.8% | 79.3%
6 | C[n+]1c2ccccc2c(Nc2ccc(N3CCCCC3)cc2)c2[nH]c3ccccc3c21 | -85% (active) | -94% (active) | -89.8% (active) | -98% (active) | – | -97.8% (active) | -98.9% (active) | -82.7% (active) | -97.5% (active) | -79.4% (active) | -96.2% (active) | -96.8% (active) | -88.3% (active) | -49.3% (active) | -63.4% (active) | -70.1% (active) | -86.2% (active) | -97.9% (active) | -56.1% (active) | -98.3% (active)
7 | CCCCSc1cc(C)nc(N)n1 | 103% | 81% | 99.4% | 93.8% | – | 93.9% | 113% | 92.1% | 45.5% | 93.8% | 96.9% | 97.6% | 92.8% | – | 102% | 98% | 92% | 93.4% | 97.2% | 101%
8 | COc1ccc2c(c1)C(=O)/C(=C/c1cccc(OCC(=O)c3ccccc3)c1)CC2 | 80.9% | 112% | 100% | 76.9% | – | 70.2% | 106% | 114% | 9.87% (active) | 107% | 94.4% | 80.4% | 89.2% | – | 52.7% | 11.1% | 70.3% | 67.3% | 75.8% | 39.3%
9 | COc1ccc(-c2nc3sccn3c2-c2ccnc(S(C)(=O)=O)n2)cc1 | 89% | 61.1% | 64.2% | 94.4% | – | 77.1% | 43.7% | 93.4% | -82% (active) | 117% | 74.2% | -69% (active) | 120% | 77.8% | 87.2% | 40.5% | 68.8% | 100% | 79.7% | 98.9%
10 | O=C(/C=C/c1cccnc1)/C=C/c1cccnc1 | -55.2% (active) | 24.7% | 21.5% | -34.9% (active) | – | -69.4% (active) | -78.4% (active) | 4.41% (active) | -81.9% (active) | 17.3% | 13% | -20.5% (active) | 93.1% | -48.4% (active) | -22.8% (active) | -57.3% (active) | -84% (active) | 64.1% | 43.3% | 21%
11 | CCOC(=O)c1c(C)nc(C)c(C(=O)OCC)c1-c1cccnc1 | 96.5% | 81.7% | 96.1% | 94.1% | – | 105% | 119% | 109% | 94% | 121% | 99.5% | 106% | 125% | – | 54.8% | 53.7% | 96.1% | 110% | 105% | 97.5%
12 | O=C(c1nn(-c2ccc(Cl)cc2)cc1O)n1nc(C(F)(F)F)cc1-c1ccccc1 | 37.8% | 55.4% | 51.2% | 46.8% | – | 44.2% | 53% | 45.9% | 37% | 69.3% | 38.8% | -20.6% (active) | 76% | 0.973% (active) | 13.1% | -30.4% (active) | 32.8% | 67.9% | 31.5% | 59%
13 | Cc1cc(NC(=O)Nc2cc(Cl)ccc2C)no1 | 106% | 76.8% | 110% | 108% | – | 91.1% | 142% | 109% | 96.2% | 231% | 103% | 96.1% | 133% | 109% | 97.5% | 59.4% | 99.3% | 116% | 87% | 102%
14 | CSC1=Nc2c(c(C)c(-c3ccccc3)n2CCCN2CCCCC2)C2=NC(=O)C[C@H](C)N12 | 21.4% | 50.3% | 20.2% | 11.8% | – | 53.7% | 43.2% | 45.5% | 56.6% | 48.7% | 66.8% | 66.9% | 80.8% | 20.7% | – | 2.43% (active) | 42.3% | 62.8% | 41.9% | 9.86% (active)
15 | Cc1ccc(C(C)C)cc1NC(=O)Nc1ccc([N+](=O)[O-])cc1 | 12.4% | 40.9% | 20.1% | 15.4% | – | 11.7% | 22.4% | 10.9% | -0.838% (active) | 16.8% | 7.86% (active) | 10.5% | 7.54% (active) | -14.5% (active) | -23% (active) | 3.13% (active) | 5.39% (active) | -2.75% (active) | 15.6% | 16.7%
16 | Cn1c(=O)c2nc(SCc3ccccc3)n(C)c2n(C)c1=O | 113% | 104% | 89.4% | 101% | – | 109% | 119% | 90.4% | 98.3% | 111% | 99.1% | 119% | 77.3% | 122% | 106% | 83.3% | 99.1% | 101% | 123% | 101%
17 | COc1ccc2[nH]c(-c3ccccc3)cc2c1 | 102% | 88% | 93.4% | 107% | – | 84.7% | 110% | 97.1% | 75.1% | 156% | 101% | 99.1% | 89% | 88.5% | 53.7% | -14.8% (active) | 105% | 101% | 94.5% | 97%
